Source: PubChem (Broad Institute)
Only a selection was taken, and hits are over-represented in it overall.
NOMO-1 viab – STK33 inhibitor candidate reducing NOMO-1 cell viability; AID 2330; 37,000 compounds, 7.5% hits; NOMO-1 AML viability, CellTiter-Glo luminescence, 72 h; inhibition, % (test concentration not listed); in the data active = inhibition above about 80%; inconclusive = no clear call, values can overlap the other calls
STK33 kin inh – human STK33 kinase inhibition | 27,000 compounds, 0.44% hits | inhibition, % at 12.5 µM | ADP-Glo luminescence, MBP substrate | AID 2322; in the data active = inhibition above about 20%; inconclusive = no clear call, values can overlap the other calls
Target sequence (Q9BYT3 whole entry, looked up): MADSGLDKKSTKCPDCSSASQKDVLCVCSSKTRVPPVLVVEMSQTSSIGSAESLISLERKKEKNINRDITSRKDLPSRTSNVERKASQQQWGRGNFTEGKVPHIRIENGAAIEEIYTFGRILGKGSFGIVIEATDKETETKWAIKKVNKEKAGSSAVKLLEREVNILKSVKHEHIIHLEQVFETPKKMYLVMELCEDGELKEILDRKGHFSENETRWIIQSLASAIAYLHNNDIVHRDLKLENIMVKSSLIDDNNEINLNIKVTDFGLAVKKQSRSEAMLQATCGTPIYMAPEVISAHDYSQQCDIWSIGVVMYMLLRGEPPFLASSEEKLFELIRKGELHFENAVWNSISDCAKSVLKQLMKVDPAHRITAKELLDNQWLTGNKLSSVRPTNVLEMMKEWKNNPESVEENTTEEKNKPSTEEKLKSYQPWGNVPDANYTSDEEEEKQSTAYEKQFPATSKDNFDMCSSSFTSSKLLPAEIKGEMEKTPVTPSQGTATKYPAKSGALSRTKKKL
PD-1 reverse act – reversal of PD-1 mediated T-cell inhibition; primary human CD4 T cells, PD-L1 beads, CellTiter-Glo 96 h; activation, % (test concentration not listed); 29,000 tested, under 10 active; call rule not given here;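 also: 0% = median vehicle wells and 100% = positive control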
Numbers without * were called inactive; ? = inconclusive; . = no result given.

SMILES	NOMO-1 viab	STK33 kin inh	PD-1 reverse act
O=C(CC1c2ccccc2Oc2ccccc21)Nc1ccc(Cc2ccncc2)cc1	135*	4	-4
CC1(C)c2ccccc2N(CCC(N)=O)C12C=Cc1c(ccc3ccccc13)O2 (stereo unspecified)	88*	.	0
Cc1ccc(N(C(C)C(=O)Nc2cc(Cl)cc(Cl)c2)S(C)(=O)=O)cc1 (stereo unspecified)	52	-2	-5
CC(=O)N/C(=C\c1ccc2ccccc2c1)C(=O)O	0	.	1
CC1(C)CC(O)CC2(C)OC(=O)C=C12 (stereo unspecified)	37	-4	2
C[C@@H]1CCCCO[C@@H](CN(C)CC2CCCCC2)[C@@H](C)CN([C@H](C)CO)C(=O)c2cc(NC(=O)c3ccccc3)ccc2O1	117*	1	0
S=c1nc(-c2ccccc2)n(-c2ccc(Br)cc2)c2c1CCCC2	35	.	-1
C[C@@H]1CN([C@H](C)CO)C(=O)c2cccc(N(C)C)c2O[C@H]1CN(C)Cc1ccc(Cl)c(Cl)c1	88*	.	.
C[C@@H]1CN([C@@H](C)CO)C(=O)c2cc(NS(=O)(=O)c3ccccc3)ccc2O[C@@H]1CN(C)Cc1ccc(C(F)(F)F)cc1	3	0	3
Nc1c(C(=O)NCc2ccccc2)c2nc3ccccc3nc2n1CCO	35	9	-1
Cc1ccc(-c2nc3ccccc3[nH]2)cc1NC(=O)COc1ccccc1[N+](=O)[O-]	119*	9	-14
COc1ccccc1NC(=O)CSc1nc2ccccc2c(=O)n1-c1ccc(C)cc1	-6	1	0
c1ccc(N=C(Nc2ccccc2)Nc2ccccc2)cc1	89*	.	-1
O=C(/C=C/c1ccc(O)cc1)c1ccc(O)cc1O	57	50*	.
Cc1ccc(S(=O)(=O)Nc2ccc3c(c2)C(=O)N([C@H](C)CO)C[C@H](C)[C@H](CN(C)Cc2ccc(C(F)(F)F)cc2)O3)cc1	93*	.	0
CN1C(=O)c2ccccc2-n2c(nc3ccccc3c2=O)[C@@]12O[C@H]2c1ccccc1	104*	-2	-3
C[C@H]1CN([C@@H](C)CO)C(=O)Cc2cc(N(C)C)ccc2O[C@@H]1CN(C)Cc1ccc(C(=O)Nc2ccccc2N)cc1	140*	.	0
COc1ccc(-c2nc3ccccc3s2)cc1NC(=S)NC(=O)COc1ccc(C)cc1	?	3	.
Cc1ccc(Cl)cc1N(CC(=O)Nc1ccc(I)cc1)S(C)(=O)=O	66	-1	-2
CC(C)(C)c1ccc(OCc2nnc(Sc3ccc([N+](=O)[O-])cn3)n2-c2ccccc2)cc1	109*	0	-10
C[C@H]1CN([C@@H](C)CO)C(=O)c2cccc(NS(=O)(=O)c3ccc(F)cc3)c2O[C@H]1CN(C)Cc1ccc(C(=O)Nc2ccccc2N)cc1	114*	.	2
C[C@@H]1CN([C@H](C)CO)C(=O)c2cccc(NC(=O)Nc3ccc4c(c3)OCO4)c2O[C@H]1CN(C)Cc1ccc(-c2ccccc2)cc1	91*	.	-3
C[C@@H]1CN([C@H](C)CO)C(=O)Cc2cc(NS(=O)(=O)c3cccs3)ccc2O[C@H]1CN(C)Cc1ccc(C(=O)Nc2ccccc2N)cc1	71	.	0
COc1ccc(NC(=O)Nc2ccc3c(c2)C(=O)N([C@@H](C)CO)C[C@H](C)[C@H](CN(C)Cc2ccc(-c4ccccc4)cc2)O3)cc1	29	3	5
COc1ccc(CCNC(=S)NC2CC2)cc1OC	11	.	1
SMILES	NOMO-1 viab	STK33 kin inh	PD-1 reverse act
COC(=O)C1=CN(C23CC4CC(CC(C4)C2)C3)C=C(C(=O)OC)C1c1cccc(OC)c1	109*	.	0
CN(C)/C=N/n1cnc2sc3c(c2c1=O)CCCC3	4	.	0
O=C(CSc1nnc(-c2ccc(Cl)cc2)n1-c1ccc(F)cc1)Nc1ccccc1F	-6	-3	1
COc1ccc(S(=O)(=O)Nc2ccc3c(c2)C(=O)N([C@H](C)CO)C[C@@H](C)[C@@H](CN(C)Cc2ccc(Cl)c(Cl)c2)O3)cc1	116*	.	-2
CCOc1ccccc1NC(=O)CSc1nnc(-c2ccco2)n1C	2	0	0
COc1ccc2ccc(=O)oc2c1C(OC(C)=O)C(=O)C(C)C (stereo unspecified)	13	1	-1
Cc1ccc(NC(=O)c2ccc(NCc3cccnc3)c([N+](=O)[O-])c2)cc1Cl	22	-1	.
C[C@@H]1CN([C@@H](C)CO)C(=O)c2cc(NC(=O)Cc3cn(C)c4ccccc34)ccc2O[C@@H]1CN(C)Cc1ccc(C(F)(F)F)cc1	106*	.	-1
C[C@H](CO)N1C[C@H](C)[C@H](CN(C)Cc2ccccc2)Oc2ccc(NC(=O)Cc3cn(C)c4ccccc34)cc2C1=O	12	3	0
CCOc1ccc(NC(=O)CSc2nnc(-c3cc(Cl)ccc3O)n2C)cc1	-10	-5	1
C[C@@H]1CN([C@H](C)CO)C(=O)c2cccc(NS(=O)(=O)c3ccc(F)cc3)c2O[C@H]1CN(C)Cc1ccc(C(=O)Nc2ccccc2N)cc1	57	.	0
C[C@@H]1CN([C@H](C)CO)C(=O)c2cccc(N(C)C)c2O[C@@H]1CN(C)Cc1ccc(Cl)c(Cl)c1	19	.	-2
C/C=C(\C)C(=O)O[C@@H]1C(C)=C2[C@H]3OC(=O)[C@](C)(O)[C@]3(O)[C@H](OC(=O)C(C)CC)C[C@@](C)(OC(C)=O)[C@@H]2[C@H]1OC(=O)CCCCCCC (stereo partly specified)	.	-2	.
CCc1ccc(C(=O)Oc2ccc(C#N)cc2)cc1	69	.	1
Cc1c(C(=O)Nc2sc3c(c2C(=O)NCc2ccco2)CCCC3)oc2ccccc12	106*	-4	-5
C[C@H](CO)N1C[C@H](C)[C@H](CN(C)Cc2ccc(-c3ccccc3)cc2)Oc2ccc(NC(=O)Nc3cccc4ccccc34)cc2C1=O	120*	.	-4
COc1ccc(C=Nc2ccc(Br)cc2)cc1	11	.	0
Cc1ccccc1OCc1nnc(SCC(N)=O)n1C	-6	-1	-1
C[C@H]1CN([C@@H](C)CO)C(=O)Cc2cc(NC(=O)Nc3ccc(C(F)(F)F)cc3)ccc2O[C@@H]1CN(C)C(=O)Nc1ccc(C(F)(F)F)cc1	12	2	3
C[C@H]1CN([C@@H](C)CO)C(=O)c2cc(NC(=O)Nc3ccc(F)cc3)ccc2O[C@H]1CN(C)Cc1ccc2c(c1)OCO2	92*	0	-1
C[C@H](CO)N1C[C@H](C)[C@@H](CN(C)Cc2ccncc2)Oc2ccc(NC(=O)Nc3ccc(C(F)(F)F)cc3)cc2C1=O	20	.	.
C[C@H](CO)N1C[C@H](C)[C@H](CN(C)Cc2ccc(Oc3ccccc3)cc2)Oc2c(NC(=O)Nc3ccc(C(F)(F)F)cc3)cccc2C1=O	117*	.	-10
COC(=O)c1c(NC(=O)C2CC(=O)NN2Cc2ccccc2)sc2c1CCC(C)C2 (stereo unspecified)	109*	6	-6
CCNC(=O)CCc1nc(-c2ccc(OC)cc2)no1	-13	4	1
CC(C)(C)c1cc(O)c(C(C)(C)C)cc1O	114*	0	.
SMILES	NOMO-1 viab	STK33 kin inh	PD-1 reverse act
C[C@H](CO)N1C[C@H](C)[C@@H](CN(C)Cc2ccc(C(=O)O)cc2)Oc2c(NC(=O)Nc3ccc4c(c3)OCO4)cccc2C1=O	11	.	.
C[C@@H]1CN([C@@H](C)CO)C(=O)c2cc(NC(=O)Nc3ccc4c(c3)OCO4)ccc2O[C@H]1CN(C)Cc1ccccc1	34	.	.
CS(=O)(=O)N(CC(=O)Nc1ccccc1Br)c1cc(Cl)c(Cl)cc1Cl	9	1	0
CCC1(CC)C(=O)N(CC(=O)OC)C(=O)N(C)C1=S	24	.	0
CCCc1c(C(=O)OCC)c(C(=O)OCC)c2c(-c3ccccc3)nc(N3CCOCC3)nn12	?	.	-1
C[C@@H]1CCCCO[C@@H](CN(C)Cc2ccc(C(F)(F)F)cc2)[C@@H](C)CN([C@H](C)CO)C(=O)c2cc(NC(=O)c3ccncc3)ccc2O1	20	-1	.
COc1ccc(NC(=O)Nc2ccc3c(c2)CC(=O)N([C@H](C)CO)C[C@H](C)[C@H](CN(C)Cc2ccc(Cl)c(Cl)c2)O3)cc1	69	-2	2
